Data as given in PubChem BioAssay AID1053122 (Broad Institute, 2014).
Results with a measured potency or affinity are listed apart. Active and inactive are the calls of the source.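 Rule for the calls: active = CTGF level falls with dose and the fitted half-maximal dose is at most twice the top valid dose; inconclusive = flat fit with 30 to 70% drop, or a poor fit; inactive = the rest.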

assay: YAP1 pathway inhibition via CTGF transcript levels, dose response, cell-based, DLD1 colon cancer, RT-qPCR, cherry-pick (AID 1053122); details: DLD1 CTGF mRNA (YAP1 pathway), 24 h; series mostly up to 26 µM

outcome, inactive:
COCC(=O)N1CC(=O)N2[C@H](CO)[C@@H](c3ccc(C#CC4CC4)cc3)[C@H]2C1
COCC(=O)N1CC[C@@H]2[C@H](CO)Nc3ccc(C#Cc4ccc(F)cc4)cc3[C@@H]21
CNC[C@H]1Oc2c(NC(=O)Nc3cccc4ccccc34)cccc2C(=O)N([C@H](C)CO)C[C@@H]1C
C[C@@H]1CC=CC[C@@H](c2cccc(Cl)c2)NC(=O)[C@@H](Cc2ccccc2)N(C)C(=O)c2ccccc2O1 (mixture of isomers)
CCC(=O)N1C[C@H](C)[C@@H](OC)CN(C)C(=O)c2cc(NC(=O)Nc3ccc(Cl)cc3)ccc2OC[C@@H]1C
COc1ccc(NC(=O)N(C)C[C@H]2Oc3c(NC(=O)CCCCCC(=O)Nc4ccccc4N)cccc3C(=O)N([C@H](C)CO)C[C@@H]2C)cc1
Cc1ccc(S(=O)(=O)Nc2ccc3c(c2)CC(=O)N([C@H](C)CO)C[C@@H](C)[C@@H](CN(C)S(=O)(=O)c2ccccc2)O3)cc1
C[C@H]1CC=CC[C@@H](c2ccc(F)cc2)NC(=O)[C@H](Cc2ccccc2)N(C)C(=O)c2ccccc2O1 (mixture of isomers)
